“And” between values parts separate entries of the source, which are not always exact repeats. Equal values may be shown once.

The source of these data is ChEMBL document CHEMBL5308504, “Tm Shift (DSF) assay results for EUbOPEN Chemogenomics Library” (2023).

The target of this test is Bromodomain-containing protein 4 (Homo sapiens) (UniProt O60885). To be noted: Compound concentration 20.0 uM, Protein concentration 2.0 uM, Result type QC Liability.
Broadly, the ΔTm is the change in melting temperature against a reference sample. `Cc1cccc(CC(=O)N2CCc3c2ccc(-c2cn(C)c4ncnc(N)c24)c3F)n1`: the ΔTm was -0.38 °C. The value for `Cn1cncc1-c1cn(-c2cccc(C(=O)Nc3cccc(C(F)(F)F)c3)c2)nn1` was -2.66 °C; that for `Cc1cc(-c2cnc(N)c3c(-c4ccc5scnc5c4)csc23)n(C)n1` was -1.04 °C. On to `CCc1nc(C2CCC2)n2nc(-c3ccccc3)[nH]c(=O)c12`, for which the ΔTm is 0.07 °C. In the case of `O=C(CCCCCCc1ccccc1)c1ncc(-c2ccccn2)o1`, the ΔTm was -1.06 °C. Regarding `C[C@@]1(Cc2ccc(C#N)cc2)C(=O)N(c2cc(Cl)cc(Cl)c2)c2ncc(C(=O)NC3(c4nc(C5CCC5)no4)CC3)n21`, the ΔTm was found to be 10.3 °C.

Take `O=C(NCCS(=O)(=O)c1ccc(C(F)(F)F)cn1)c1ccc(Cl)cc1`: the ΔTm is -3.11 °C. For the compound `COc1cc(CN(CCN)C(=O)N[C@@H](C)c2ccccc2)ccc1OCc1ccccc1`, the ΔTm is -1.26 °C. With `c1ccc(C2CCN(c3cnc4c(N5CCOCC5)nccn34)CC2)cc1`, the ΔTm is -0.69 °C.

On to `C[C@]12CC[C@@H]3c4ccc(O)cc4CC[C@H]3[C@@H]1C[C@H]1OC(=O)C[C@]12O`, for which the ΔTm is -11.6 °C.

With `Nc1nc(-c2nn(Cc3ccccc3F)c3ncccc23)ncc1C1CC1`, the ΔTm stood at 1.11 °C. As for `CN(C)C(=O)Cn1cc(-c2nc(C3(c4ccc(-c5cnc(N)nc5)cc4)CC3)no2)cn1`, the figure is -1.16 °C; as for `Cc1cc(Cn2c(N3CC4(CNC4)C3)nc3c(N4CCN(C)CC4)cc(Cl)cc32)cc(C)c1F`, -1.49 °C; as for `CS(C)(=O)=Nc1ccc(-c2ccc(-c3nc4[nH]c(O[C@@H]5CO[C@H]6[C@@H]5OC[C@H]6O)nc4cc3Cl)cc2)cc1`, 1.46 °C. For the compound `C[C@H](NC(=O)c1cc(Cl)ccc1Oc1ccc(F)cc1)c1ccc(C(=O)O)cc1`, the ΔTm was -0.23 °C. In the case of `O=C(O)[C@]1(Cc2cccc(Nc3nccs3)n2)CC[C@@H](Oc2cccc(Cl)c2F)CC1`, the ΔTm was determined as 0 °C. Consider `Cc1cc(Cn2c(N3CC4(CNC4)C3)nc3cc(Cl)cc(N4CCN(C)CC4)c32)cc(C)c1F`, for which the ΔTm is -0.27 °C. Consider `N[C@@H]1CCCC[C@H]1Oc1ccc2ncc(-c3cc4ccccc4o3)n2n1`, for which the ΔTm was -0.47 °C.

As for `CNc1nc(Nc2ccc(C(=O)N3CCOCC3)cc2OC)ncc1Cl`, the ΔTm is -0.71 °C. In the case of `CCC(F)(F)c1cc(N2CCC(S(C)(=O)=O)CC2)nc2sc(C(N)=O)c(N)c12`, the ΔTm was -3.68 °C and -1.82 °C and -0.22 °C. On to `NCCCc1c(C(=O)O)[nH]c2ccc(C(=O)Nc3ccccc3)cc12`, for which the ΔTm was -2.73 °C. In the case of `O=C(Nc1ccc(-n2nc(-c3cccnc3)cc2C(F)(F)F)cn1)c1ccc(-c2ccccc2)c(F)c1`, the ΔTm was -2.41 °C.

On to `CCn1c(-c2nonc2N)nc2ccccc21`, for which the ΔTm is -0.33 °C. The value for `CC1(C)CCN(C(=O)C2CN(c3c4c(nc5ccnn35)CCNCC4)C2)C1` was -0.32 °C.

Consider `CCC(=O)N[C@H]1CC[C@@H](C(=O)N(C)c2ccc(-c3nc4ccccc4o3)cc2)C1`, for which the ΔTm amounted to 0.09 °C. As for `CC[C@@H](CO)Nc1nc(Nc2cccc(NC(=O)C(C)(C)C)c2)ncc1F`, the figure is -2.22 °C; as for `O=C1NC(=NCc2cccs2)SC1=Cc1ccc2ncccc2c1`, 0.38 °C. Turning to `C[S+](C)[O-]`, the ΔTm is 0 °C (2×) and -2.05 °C. With `Oc1c(-c2cccnc2)cnn1-c1ccccn1`, the ΔTm is -1.85 °C. Consider `C[C@@H]1OCC2(CCN(c3cnc(Sc4ccnc(N)c4Cl)c(N)n3)CC2)[C@@H]1N`, for which the ΔTm was -2.61 °C. As for `CS(=O)(=O)NC(=O)CCC/C=C\C[C@H]1C(=O)C[C@@H](O)[C@@H]1/C=C/[C@@H](O)COc1ccccc1`, the ΔTm is -2 °C. On to `O=C(NCCN1CCOCC1)c1ccc2nn(CCOc3ccc(Cl)cc3)cc2c1`, for which the ΔTm came to 0.04 °C. As to `COc1ccc(CSc2nnc(-c3ccc4ncsc4c3)o2)cc1C(F)(F)F`, the ΔTm was -5.83 °C. In the case of `CN1CCN(C(=O)c2ccc3cc2OCCOCCNc2ccn4ncc-3c4n2)CC1`, the ΔTm turned out to be 0.71 °C.

Regarding `Fc1cccc(-n2cnc3c(NCc4nc5c(F)c(F)ccc5[nH]4)nc(N4CCOCC4)nc32)c1`, the ΔTm worked out at 0.39 °C. The value for `O=C(Nc1ccnc(NC(=O)C2CC2)c1)c1c(Cl)cccc1Cl` was -1.81 °C. With `O=C(O)CCCCN(CCc1ccccc1OCc1ccc(CCc2ccccc2)cc1)Cc1ccc(C(=O)O)cc1`, the ΔTm was -0.88 °C.

For `O=C(O)Cc1cc(I)c(Oc2ccc(O)c(I)c2)c(I)c1`, the ΔTm was -5.23 °C. The value for `CCS(=O)(=O)c1cc2cc(C[C@](O)(CC(C)(C)c3ccc(F)cc3C(N)=O)C(F)(F)F)[nH]c2cn1` was -2.16 °C; that for `C[C@@H]1Cc2c([nH]c3ccccc23)[C@@H](c2c(F)cc(/C=C/C(=O)O)cc2F)N1CC(C)(C)F` was 0.36 °C.
